Among the data in PMC7862700, “An all-to-all approach to the identification of sequence-specific readers for epigenetic DNA modifications on cytosine” are binding signal values, retold here.

Holding throughout (assay): DAPPL (digital affinity profiling via proximity ligation, sequencing); 10 mM Tris-HCl pH 7.5, 50 mM NaCl, 1 mM DTT, 4% glycerol, room temperature, 30 min; GST-TFs on glutathione beads, 16-mer random dsDNA library, 0.1% formaldehyde crosslink after washing; high values mean tight binding
For one assay, the target named is T1, ELK1 (Homo sapiens, UniProt P19419 1-428).
T1 sequence: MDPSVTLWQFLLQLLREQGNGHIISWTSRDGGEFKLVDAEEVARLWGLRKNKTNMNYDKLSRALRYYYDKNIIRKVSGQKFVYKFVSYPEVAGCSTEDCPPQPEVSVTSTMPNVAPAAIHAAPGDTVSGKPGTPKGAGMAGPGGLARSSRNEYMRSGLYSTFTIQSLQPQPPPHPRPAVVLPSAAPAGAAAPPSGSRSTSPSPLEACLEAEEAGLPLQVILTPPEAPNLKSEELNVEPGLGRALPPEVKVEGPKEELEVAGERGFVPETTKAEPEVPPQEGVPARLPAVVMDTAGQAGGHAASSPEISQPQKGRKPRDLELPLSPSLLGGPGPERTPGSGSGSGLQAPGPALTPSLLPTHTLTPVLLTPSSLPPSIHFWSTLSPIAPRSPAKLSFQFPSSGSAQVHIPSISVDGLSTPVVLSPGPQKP
Conditions: protein: recombinant; tags: N-terminal GST; dsDNA, one strand shown. In a few lines:
(§1)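 Human transcription factors carrying a GST fusion were produced in yeast, bound to glutathione beads, tagged with DNA barcodes and pooled together with a tag-only sample. Each pool was held with 200 nmole of a random double-stranded 16-mer DNA library in Tris/NaCl/DTT/glycerol buffer for 30 min at room temperature, then washed, crosslinked in 0.1% formaldehyde, proximity-ligated with BsaI/T4 ligase (1 h, 37 °C), PCR-amplified and sequenced on an Illumina NextSeq500. Binding signal is the read frequency of each hexamer for a given factor divided by its frequency in the tag-only sample.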

Another assay concerns the target ELF1 (Homo sapiens, UniProt P32519 1-619). Conditions: protein: recombinant; tags: N-terminal GST; dsDNA, one strand shown. In a few lines: as §1
The next assay concerns the target SPI1 (Homo sapiens, UniProt P17947 1-270). To be noted: protein: recombinant; tags: N-terminal GST; dsDNA, one strand shown. In a few lines:
as §1

The target of another assay is SPIB (Homo sapiens, UniProt Q01892 1-262). Conditions: protein: recombinant; tags: N-terminal GST; dsDNA, one strand shown. In a few lines: as §1
SPIB, sequence (Q01892 whole entry): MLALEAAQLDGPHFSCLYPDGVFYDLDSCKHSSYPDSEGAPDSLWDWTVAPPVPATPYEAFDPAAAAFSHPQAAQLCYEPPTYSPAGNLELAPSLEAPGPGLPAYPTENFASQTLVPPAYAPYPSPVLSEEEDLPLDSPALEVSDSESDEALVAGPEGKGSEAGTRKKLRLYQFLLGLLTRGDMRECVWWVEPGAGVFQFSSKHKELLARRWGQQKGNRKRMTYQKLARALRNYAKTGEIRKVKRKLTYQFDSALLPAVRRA
In the next assay the target is HSF1 (Homo sapiens, UniProt Q00613 1-529). Conditions: protein: recombinant; tags: N-terminal GST; chain copies: 3; dsDNA, one strand shown. In a few lines: as §1
HSF1, sequence (Q00613 whole entry): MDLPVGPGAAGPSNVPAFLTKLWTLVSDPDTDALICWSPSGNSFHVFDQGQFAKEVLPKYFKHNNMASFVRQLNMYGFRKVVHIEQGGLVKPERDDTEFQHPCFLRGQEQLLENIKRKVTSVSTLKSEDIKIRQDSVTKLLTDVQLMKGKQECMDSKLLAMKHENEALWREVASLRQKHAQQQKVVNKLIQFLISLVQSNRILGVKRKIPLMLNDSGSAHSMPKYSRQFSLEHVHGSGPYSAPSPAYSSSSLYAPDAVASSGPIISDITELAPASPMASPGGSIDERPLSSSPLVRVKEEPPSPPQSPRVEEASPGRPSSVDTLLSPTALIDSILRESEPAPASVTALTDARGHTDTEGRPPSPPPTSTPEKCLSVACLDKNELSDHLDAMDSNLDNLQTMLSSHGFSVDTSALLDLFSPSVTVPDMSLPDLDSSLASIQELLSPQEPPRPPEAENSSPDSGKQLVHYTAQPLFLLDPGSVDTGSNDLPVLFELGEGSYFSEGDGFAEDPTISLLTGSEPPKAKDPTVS
For the next assay, the target named is T2, SPIC (Homo sapiens, UniProt Q8N5J4 1-248).
T2 sequence: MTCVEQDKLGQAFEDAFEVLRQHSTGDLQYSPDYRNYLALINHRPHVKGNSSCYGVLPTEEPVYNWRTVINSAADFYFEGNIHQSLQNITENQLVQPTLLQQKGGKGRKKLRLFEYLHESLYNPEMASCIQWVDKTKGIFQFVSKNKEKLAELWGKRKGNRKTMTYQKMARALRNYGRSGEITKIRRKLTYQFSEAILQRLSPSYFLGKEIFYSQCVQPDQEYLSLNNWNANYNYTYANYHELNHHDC
To be noted: protein: recombinant; tags: N-terminal GST; dsDNA, one strand shown. In a few lines:
as §1

A further assay addresses T3, ELK4 (Homo sapiens, UniProt P28324-2 1-405).
T3 sequence: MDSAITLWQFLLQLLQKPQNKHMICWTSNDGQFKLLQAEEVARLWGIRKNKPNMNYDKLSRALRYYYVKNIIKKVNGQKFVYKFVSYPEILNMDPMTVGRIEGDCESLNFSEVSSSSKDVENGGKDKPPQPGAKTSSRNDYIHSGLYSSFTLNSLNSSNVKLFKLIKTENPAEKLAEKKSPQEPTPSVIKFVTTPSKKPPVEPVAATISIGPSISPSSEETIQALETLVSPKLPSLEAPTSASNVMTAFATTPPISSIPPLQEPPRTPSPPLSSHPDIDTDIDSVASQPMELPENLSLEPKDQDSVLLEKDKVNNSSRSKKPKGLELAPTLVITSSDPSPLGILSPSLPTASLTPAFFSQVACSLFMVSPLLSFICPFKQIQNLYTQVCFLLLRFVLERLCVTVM
To be noted: protein: recombinant; tags: N-terminal GST; dsDNA, one strand shown. In a few lines:
as §1

In a further assay the target is T4, ELF3 (Homo sapiens, UniProt P78545 1-371).
T4 sequence: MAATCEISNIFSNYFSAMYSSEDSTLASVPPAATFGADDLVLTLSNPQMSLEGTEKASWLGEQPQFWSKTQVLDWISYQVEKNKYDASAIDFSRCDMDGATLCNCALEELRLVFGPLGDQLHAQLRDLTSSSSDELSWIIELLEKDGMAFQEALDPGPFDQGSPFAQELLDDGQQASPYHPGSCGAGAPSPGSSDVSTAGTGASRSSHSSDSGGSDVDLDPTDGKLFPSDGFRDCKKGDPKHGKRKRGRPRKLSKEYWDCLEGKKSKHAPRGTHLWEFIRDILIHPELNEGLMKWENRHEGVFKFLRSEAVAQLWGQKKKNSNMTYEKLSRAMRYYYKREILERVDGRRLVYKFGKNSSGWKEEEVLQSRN
To be noted: protein: recombinant; tags: N-terminal GST; dsDNA, one strand shown. Summed up:
as §1

A further assay has as its target ETV1 (Homo sapiens, UniProt P50549 1-477). Conditions: protein: recombinant; tags: N-terminal GST; dsDNA, one strand shown. In a few lines: as §1
Another assay has as its target T5, ERF (Homo sapiens, UniProt P50548 1-548).
T5 sequence: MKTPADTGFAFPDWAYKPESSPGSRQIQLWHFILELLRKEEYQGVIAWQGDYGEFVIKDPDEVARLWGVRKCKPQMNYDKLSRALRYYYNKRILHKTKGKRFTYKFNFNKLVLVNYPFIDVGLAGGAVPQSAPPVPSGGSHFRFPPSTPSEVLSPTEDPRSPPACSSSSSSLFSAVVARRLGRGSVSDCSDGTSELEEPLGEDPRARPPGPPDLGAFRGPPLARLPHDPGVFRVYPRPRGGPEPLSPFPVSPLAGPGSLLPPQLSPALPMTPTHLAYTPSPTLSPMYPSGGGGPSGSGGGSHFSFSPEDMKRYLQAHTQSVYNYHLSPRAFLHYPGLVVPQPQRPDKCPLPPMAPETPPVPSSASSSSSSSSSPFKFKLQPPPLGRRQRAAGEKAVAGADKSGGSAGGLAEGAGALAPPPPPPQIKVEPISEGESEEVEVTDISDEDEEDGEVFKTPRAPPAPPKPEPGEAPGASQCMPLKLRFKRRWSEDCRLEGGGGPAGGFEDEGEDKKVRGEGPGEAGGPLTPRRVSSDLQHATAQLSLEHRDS
Conditions: protein: recombinant; tags: N-terminal GST; dsDNA, one strand shown. Summed up: as §1

The target of a further assay is T6, ETS2 (Homo sapiens, UniProt P15036 1-469).
T6 sequence: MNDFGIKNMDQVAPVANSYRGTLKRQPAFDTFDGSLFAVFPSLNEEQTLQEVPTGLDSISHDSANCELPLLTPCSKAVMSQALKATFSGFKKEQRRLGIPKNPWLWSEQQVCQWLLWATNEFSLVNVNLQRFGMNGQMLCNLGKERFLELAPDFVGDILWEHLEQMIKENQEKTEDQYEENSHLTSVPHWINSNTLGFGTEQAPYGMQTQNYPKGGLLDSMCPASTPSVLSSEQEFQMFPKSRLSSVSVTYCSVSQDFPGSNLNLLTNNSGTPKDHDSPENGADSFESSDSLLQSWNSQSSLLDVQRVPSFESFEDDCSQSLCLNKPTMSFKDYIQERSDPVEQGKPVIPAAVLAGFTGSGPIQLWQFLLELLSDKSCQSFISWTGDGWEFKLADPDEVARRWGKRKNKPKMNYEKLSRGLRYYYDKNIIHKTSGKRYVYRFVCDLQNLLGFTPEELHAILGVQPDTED
Conditions: protein: recombinant; tags: N-terminal GST; dsDNA, one strand shown. In a few lines: as §1

The next assay deals with T7, ETV3 (Homo sapiens, UniProt P41162-2 1-143).
T7 sequence: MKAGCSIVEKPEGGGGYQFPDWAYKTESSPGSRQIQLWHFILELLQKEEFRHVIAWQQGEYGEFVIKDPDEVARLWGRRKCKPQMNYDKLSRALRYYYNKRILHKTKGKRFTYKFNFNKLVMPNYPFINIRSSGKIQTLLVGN
Conditions: protein: recombinant; tags: N-terminal GST; dsDNA, one strand shown. In a few lines: as §1

For another assay, the target named is CRX (Homo sapiens, UniProt O43186 1-299). Conditions: protein: recombinant; tags: N-terminal GST; dsDNA, one strand shown. Summed up:
as §1

For a further assay, the target named is T8, ETV3L (Homo sapiens, UniProt Q6ZN32 1-361).
T8 sequence: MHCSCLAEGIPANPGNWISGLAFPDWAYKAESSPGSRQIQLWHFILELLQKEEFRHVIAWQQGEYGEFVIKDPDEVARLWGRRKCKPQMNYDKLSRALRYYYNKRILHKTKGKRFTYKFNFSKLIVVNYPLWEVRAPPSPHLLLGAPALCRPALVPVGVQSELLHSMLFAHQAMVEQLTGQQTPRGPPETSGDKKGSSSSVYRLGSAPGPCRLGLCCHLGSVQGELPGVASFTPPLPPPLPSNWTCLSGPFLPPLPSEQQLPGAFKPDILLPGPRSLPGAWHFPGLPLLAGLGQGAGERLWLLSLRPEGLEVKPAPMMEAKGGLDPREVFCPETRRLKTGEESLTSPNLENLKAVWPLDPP
To be noted: protein: recombinant; tags: N-terminal GST; dsDNA, one strand shown. In a few lines:
as §1

In a further assay the target is T9, SPDEF (Homo sapiens, UniProt O95238 1-335).
T9 sequence: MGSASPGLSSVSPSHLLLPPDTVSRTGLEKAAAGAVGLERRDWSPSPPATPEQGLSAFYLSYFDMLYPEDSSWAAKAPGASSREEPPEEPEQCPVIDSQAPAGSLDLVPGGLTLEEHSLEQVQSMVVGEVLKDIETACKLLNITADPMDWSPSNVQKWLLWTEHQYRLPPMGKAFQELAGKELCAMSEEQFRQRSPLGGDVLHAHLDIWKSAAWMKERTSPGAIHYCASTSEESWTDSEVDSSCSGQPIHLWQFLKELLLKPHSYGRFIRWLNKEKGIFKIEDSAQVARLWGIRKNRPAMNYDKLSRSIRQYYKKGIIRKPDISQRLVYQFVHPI
Conditions: protein: recombinant; tags: N-terminal GST; dsDNA, one strand shown. Summed up: as §1

ETV1, sequence (P50549 whole entry): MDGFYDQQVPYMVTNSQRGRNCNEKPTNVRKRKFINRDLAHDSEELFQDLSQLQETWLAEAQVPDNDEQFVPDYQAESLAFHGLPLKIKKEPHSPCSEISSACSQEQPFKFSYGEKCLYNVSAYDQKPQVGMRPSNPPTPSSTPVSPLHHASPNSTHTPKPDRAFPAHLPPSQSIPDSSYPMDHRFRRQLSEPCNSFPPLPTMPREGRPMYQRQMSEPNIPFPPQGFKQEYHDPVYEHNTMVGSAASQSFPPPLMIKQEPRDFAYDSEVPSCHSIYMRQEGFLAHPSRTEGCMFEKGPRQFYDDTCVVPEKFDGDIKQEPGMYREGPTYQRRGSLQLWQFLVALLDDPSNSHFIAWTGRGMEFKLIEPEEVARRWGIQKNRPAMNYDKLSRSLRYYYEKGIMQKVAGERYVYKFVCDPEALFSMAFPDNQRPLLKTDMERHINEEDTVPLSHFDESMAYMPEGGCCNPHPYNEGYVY
CRX, sequence (O43186 whole entry): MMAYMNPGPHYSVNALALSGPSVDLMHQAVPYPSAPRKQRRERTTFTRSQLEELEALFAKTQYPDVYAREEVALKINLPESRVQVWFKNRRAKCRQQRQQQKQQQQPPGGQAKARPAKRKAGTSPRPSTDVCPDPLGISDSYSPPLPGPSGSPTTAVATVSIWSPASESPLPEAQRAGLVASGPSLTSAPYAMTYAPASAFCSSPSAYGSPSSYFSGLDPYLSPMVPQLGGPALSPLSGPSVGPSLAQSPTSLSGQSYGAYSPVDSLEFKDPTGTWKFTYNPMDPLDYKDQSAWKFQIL
ELF1, sequence (P32519 whole entry): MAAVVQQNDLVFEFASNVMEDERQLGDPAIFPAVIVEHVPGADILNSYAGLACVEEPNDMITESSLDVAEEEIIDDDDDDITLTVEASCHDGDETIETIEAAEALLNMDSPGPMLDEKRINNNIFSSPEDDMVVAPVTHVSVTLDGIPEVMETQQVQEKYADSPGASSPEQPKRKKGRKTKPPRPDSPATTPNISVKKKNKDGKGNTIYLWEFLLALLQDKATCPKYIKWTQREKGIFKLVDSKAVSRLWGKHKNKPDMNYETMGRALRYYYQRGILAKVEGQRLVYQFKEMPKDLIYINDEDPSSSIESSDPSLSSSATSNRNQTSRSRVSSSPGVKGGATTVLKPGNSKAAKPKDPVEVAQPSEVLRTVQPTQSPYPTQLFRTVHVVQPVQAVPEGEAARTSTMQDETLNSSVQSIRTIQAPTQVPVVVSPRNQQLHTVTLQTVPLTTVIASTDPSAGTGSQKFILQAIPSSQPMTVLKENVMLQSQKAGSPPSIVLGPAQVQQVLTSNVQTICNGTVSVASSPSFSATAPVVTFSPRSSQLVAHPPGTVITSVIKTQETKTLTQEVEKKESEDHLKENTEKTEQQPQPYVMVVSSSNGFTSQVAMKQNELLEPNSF

Consider CCCTAG, for which the binding signal with ELK1 was 1.04 fold enrichment (6-mer frequency, TF over GST control); with ELF1 it was 1.06 fold enrichment (6-mer frequency, TF over GST control); in the assay with SPI1 it was 1 fold enrichment (6-mer frequency, TF over GST control); with SPIB it was 1.05 fold enrichment (6-mer frequency, TF over GST control); in the assay with HSF1 it was 1.15 fold enrichment (6-mer frequency, TF over GST control); in the assay with SPIC, 1.18 fold enrichment (6-mer frequency, TF over GST control). The binding signal in the assay with ELK4 is 1.01 fold enrichment (6-mer frequency, TF over GST control); in the assay with ELF3 it was 1.13 fold enrichment (6-mer frequency, TF over GST control); with ETV1 it was 1.01 fold enrichment (6-mer frequency, TF over GST control); with ERF, 1.04 fold enrichment (6-mer frequency, TF over GST control); with ETS2, 1.03 fold enrichment (6-mer frequency, TF over GST control); with ETV3, 1.04 fold enrichment (6-mer frequency, TF over GST control).

With GTAGAT, the binding signal was 1 fold enrichment (6-mer frequency, TF over GST control) with HSF1; 1.16 fold enrichment (6-mer frequency, TF over GST control) with SPIC; 1.01 fold enrichment (6-mer frequency, TF over GST control) with ELK4; 1.01 fold enrichment (6-mer frequency, TF over GST control) with ELF3; 1.07 fold enrichment (6-mer frequency, TF over GST control) with CRX; 1.06 fold enrichment (6-mer frequency, TF over GST control) with ERF. Besides, the binding signal with ETV3L was 1.09 fold enrichment (6-mer frequency, TF over GST control); in the assay with ETS2, 1.02 fold enrichment (6-mer frequency, TF over GST control); with SPDEF, 1.04 fold enrichment (6-mer frequency, TF over GST control).
